Screening results as filed in PubChem BioAssay.
DT40 TDP1 CPT = qHTS for Inhibitors of human tyrosyl-DNA phosphodiesterase 1 (TDP1): qHTS in cells in presence of CPT; chicken DT40 Tdp1-/-;hTDP1 cells + 20 nM CPT, ATP luminescence, 48 h; Potency, µM (top dose mostly 46.2 µM), usual class: inhibitors; 420,000 compounds, 12% hits; AID 686979, 2013; further: nearly all actives have a fitted effect of over 55% in size
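Chicken DT40 Tdp1-/- cells stably complemented with human TDP1 were seeded at 400 cells/well in medium containing 20 nM camptothecin, exposed to pin-transferred compounds, and grown at 37 °C for at least 48 hr. Viability was read as ATP luminescence.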
HT1080NT lethal = qHTS for induction of synthetic lethality in tumor cells producing 2HG: qHTS for the HT-1080-NT fibrosarcoma cell line. HT-1080-NT fibrosarcoma viability, CellTiter-Glo ATP luminescence, 48 h. Potency, µM (series often up to 46.1 µM), most hits filed as cytotoxic. 360,000 compounds, 1.6% hits. AID 686970, 2013;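 further: NT is the 2HG producing partner of a matched IDH1 knockdown line; nearly all actives have a fitted effect of over 55% in size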
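Compounds were tested in concentration-response format on HT-1080-NT cells for 48 hours at 37 degrees C. Cell viability came from CellTiter-Glo luminescence; curves were classified by r2, response magnitude and activity.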
HT1080 IDH1KD tx = qHTS for induction of synthetic lethality in tumor cells producing 2HG: qHTS for the HT-1080-IDH1KD cell line; HT-1080 IDH1 knockdown viability, ATP luminescence, 48 h; Potency, µM (titrated, usually from 46.1 µM), actives largely listed as cytotoxic; 360,000 compounds, 2% hits; AID 686971, 2013
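Knockdown cells (IDH1KD HT-1080) received compounds 2 h after plating at 750 cells/well and were kept 48 h at 37 °C in 5% FBS RPMI. A CellTiter-Glo luminescence read gave % activity for curve fitting.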
IL1B secr inh = qHTS for Inhibitors of Inflammasome Signaling: IL-1-beta AlphaLISA Primary Screen; THP-1 LPS/ATP IL-1B secretion, AlphaLISA, 16 h; hits give low values; activity change, % at 57.5 µM; 360,000 compounds, 4.7% hits; AID 743279, 2014; in the data active means activity change below about -50%; inconclusive means mostly about -30% to -49%
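Secreted IL-1B measured by AlphaLISA bead assay after 16 h compound exposure of THP-1 cells; compounds (final up to 57.5 uM) added 1 h before LPS (250 ng/mL) and ATP (1.25 mM) stimulation; lower signal means less secretion.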
TDP1 cell noCPT = qHTS for Inhibitors of human tyrosyl-DNA phosphodiesterase 1 (TDP1): qHTS in cells in absence of CPT | DT40 Tdp1-/- hTDP1 cells, no CPT, ATP luminescence, 48 h | AID 686978, 2013 | 420,000 compounds, 15% hits | Potency, µM (titrated, usually from 46.2 µM), most hits filed as inhibitors; further: nearly all actives have a fitted effect of over 55% in size
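Luminescent ATP content (CellTiter-Glo) served as the growth readout. Knockout chicken DT40 cells expressing human TDP1 were exposed to compounds without camptothecin for a minimum 48 hr at 37 °C.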
A number is an active result; [ ] = remark or other dose. The list is not random: actives were taken first. Their share in the collection is about 19%. Unless noted, the call rests on the fitted dose curve; in most records, active means well fitted curve in the direction sought with a large enough effect; inconclusive means small, poorly fitted or top-dose-only effect, or another doubt; inactive means no such curve, though single readings can be large; an effect the other way counts as inactive or inconclusive.

For Cc1ccc(N2CCN(C3=NC(=O)/C(=C\c4cn[nH]c4-c4ccccc4)S3)CC2)cc1 the results were DT40 TDP1 CPT inconclusive, HT1080NT lethal inactive, HT1080 IDH1KD tx inactive, IL1B secr inh inconclusive and TDP1 cell noCPT 20.6µM.
Screening CC(C)C(=O)Nc1ccc(C(=O)c2ccccc2)cc1 returned DT40 TDP1 CPT 18µM, HT1080NT lethal inactive, HT1080 IDH1KD tx inactive, IL1B secr inh inactive and TDP1 cell noCPT 21µM.
Screening CCCCC(CC)CN1CN(CC(CC)CCCC)CC(C)(N)C1 (stereo unspecified) returned DT40 TDP1 CPT 0.164µM, HT1080NT lethal inactive, HT1080 IDH1KD tx inactive, IL1B secr inh inactive and TDP1 cell noCPT 0.231µM.
Screening COc1ccc([N+](=O)[O-])cc1NC(=O)C(C)OC(=O)CN1C(=O)C2CC=CCC2C1=O (stereo unspecified) returned DT40 TDP1 CPT inactive, HT1080NT lethal inactive, HT1080 IDH1KD tx inactive, IL1B secr inh -63 and TDP1 cell noCPT inactive.
O=C(/C=C/c1ccccc1)NC(=S)Nc1ccc(N2CCOCC2)cc1 was read as DT40 TDP1 CPT inconclusive, HT1080NT lethal 7.94µM, HT1080 IDH1KD tx inconclusive, IL1B secr inh inactive and TDP1 cell noCPT inactive.
Screening CN1C[C@@H]2[C@@H]3C(=O)N(Cc4ccccc4)C(=O)[C@@H]3[C@](C)(C1=O)N2C(=O)c1ccc(Cl)cc1 returned DT40 TDP1 CPT inactive, HT1080NT lethal inactive, HT1080 IDH1KD tx inactive, IL1B secr inh inactive and TDP1 cell noCPT inactive.
`Cc1cccc(C)c1OCc1nc2c3cnn(-c4cccc(F)c4)c3ncn2n1` gave DT40 TDP1 CPT 18.4µM and TDP1 cell noCPT 16.4µM.
`Cc1ccc(Nc2c(-c3ccccn3)nc3cc(C)ccn23)cc1` gave DT40 TDP1 CPT 4.61µM, HT1080NT lethal 5.8µM, HT1080 IDH1KD tx 5.8µM, IL1B secr inh -100.2 and TDP1 cell noCPT 2.91µM.
Screening CC(=O)Nc1ccccc1C(=O)C(=O)Nc1cccc(Br)c1 returned DT40 TDP1 CPT inactive, HT1080NT lethal inactive, HT1080 IDH1KD tx inactive, IL1B secr inh inactive and TDP1 cell noCPT 18µM.
For N#C/C(=C(/O)CN1CCCCC1)c1nc(-c2ccc(Cl)cc2)cs1 the results were DT40 TDP1 CPT inactive, HT1080NT lethal inactive, HT1080 IDH1KD tx inactive[9.24 µM], IL1B secr inh inactive and TDP1 cell noCPT inactive.
For COc1ccc(OC)c(N(CC(=O)NC2CC3CCC2C3)S(=O)(=O)c2ccccc2)c1 (stereo unspecified) the results were DT40 TDP1 CPT inconclusive, HT1080NT lethal inactive, HT1080 IDH1KD tx inactive, IL1B secr inh -67 and TDP1 cell noCPT inconclusive.
CCCOc1ncnc2c1[nH]c1ccc(C)cc12 was read as DT40 TDP1 CPT inconclusive, HT1080NT lethal inconclusive, HT1080 IDH1KD tx inconclusive, IL1B secr inh inactive and TDP1 cell noCPT 9.2µM.
`CC1=NN(C(=O)c2ccccc2Br)C(O)(c2ccc(Cl)cc2)C1` (stereo unspecified) gave DT40 TDP1 CPT inactive, HT1080NT lethal inactive, HT1080 IDH1KD tx inactive, IL1B secr inh inactive and TDP1 cell noCPT inactive.
For CC(C)n1c(CN2CCN(C(=O)c3ccco3)CC2)nc2c1c(=O)n(C)c(=O)n2C the results were DT40 TDP1 CPT inconclusive, HT1080NT lethal inactive, HT1080 IDH1KD tx inactive, IL1B secr inh inactive and TDP1 cell noCPT inconclusive.
For COc1ccc(NC(=O)CN2CCN(Cc3ccccc3)CC2)cc1 the results were DT40 TDP1 CPT inactive, HT1080NT lethal inactive, HT1080 IDH1KD tx inactive, IL1B secr inh inactive and TDP1 cell noCPT inactive.
O=C(Cn1c(=O)nc(-c2ccccc2)c2cc(Cl)ccc21)NCCc1ccccc1 was read as DT40 TDP1 CPT inactive and TDP1 cell noCPT inactive.
For Cc1ccc(NC(=O)Cn2c(=O)ccc3cc(S(=O)(=O)N4CCC(C)CC4)ccc32)cc1C the results were DT40 TDP1 CPT inconclusive and TDP1 cell noCPT inactive.
`COC(=O)C[C@@H]1CC[C@H](NC(=O)CC2CC2)[C@@H](CO)O1` gave DT40 TDP1 CPT inactive, HT1080NT lethal inactive, HT1080 IDH1KD tx inactive, IL1B secr inh inactive and TDP1 cell noCPT inactive.
Screening O=C(CC1NC(=S)NC1=O)c1ccc(Cl)cc1 (stereo unspecified) returned DT40 TDP1 CPT inactive, HT1080NT lethal inconclusive, HT1080 IDH1KD tx inactive, IL1B secr inh inactive and TDP1 cell noCPT inactive.
